Experimental data published in PubChem BioAssay (Tox21).
Results filed as inconclusive are left out. The source made the active and inactive calls. Unless noted, the call rests on the fitted dose curve; in most records, active means well fitted curve in the direction sought with a large enough effect in the repeat runs; inconclusive means weak or mixed curves; inactive means no such curve, though single readings can be large; an effect the other way counts as inactive or inconclusive.

Key:
[1] = target: Thyrotropin receptor (Homo sapiens) (UniProt P16473); assay: qHTS assay to identify small molecule antagonists of the thyroid stimulating hormone receptor (TSHR) signaling pathway (AID 1259385; calls by dose curve; further: nearly all actives have a fitted effect of over 20% in size)
Sequence of Thyrotropin receptor (Homo sapiens) (P16473 whole entry, looked up): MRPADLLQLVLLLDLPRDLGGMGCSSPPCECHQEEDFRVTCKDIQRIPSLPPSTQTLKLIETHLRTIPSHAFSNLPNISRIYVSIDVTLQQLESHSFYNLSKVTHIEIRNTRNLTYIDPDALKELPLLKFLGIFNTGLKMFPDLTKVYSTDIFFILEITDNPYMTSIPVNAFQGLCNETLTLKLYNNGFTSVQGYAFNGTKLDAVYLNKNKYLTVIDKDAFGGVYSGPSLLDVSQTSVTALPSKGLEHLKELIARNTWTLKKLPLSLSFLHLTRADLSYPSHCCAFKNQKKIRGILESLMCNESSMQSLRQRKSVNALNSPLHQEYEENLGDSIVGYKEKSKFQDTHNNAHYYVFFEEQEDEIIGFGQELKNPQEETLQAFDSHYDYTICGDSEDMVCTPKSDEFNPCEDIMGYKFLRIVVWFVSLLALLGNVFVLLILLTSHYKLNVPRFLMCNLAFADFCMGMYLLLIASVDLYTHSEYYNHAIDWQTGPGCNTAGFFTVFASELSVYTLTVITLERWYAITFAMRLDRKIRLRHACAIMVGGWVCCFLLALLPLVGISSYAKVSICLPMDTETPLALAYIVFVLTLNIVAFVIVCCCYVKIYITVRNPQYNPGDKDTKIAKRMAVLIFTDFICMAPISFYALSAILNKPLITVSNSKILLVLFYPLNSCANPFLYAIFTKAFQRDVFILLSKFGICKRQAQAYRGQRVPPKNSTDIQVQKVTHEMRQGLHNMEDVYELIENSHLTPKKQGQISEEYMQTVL
Summary of the method: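 Antagonist mode: compound-treated TSHR-expressing HEK293 cells were stimulated with 1.5 ng/mL TSH (final) in presence of Ro20-1724 for 30 min at RT. HTRF cAMP detection after 1 h; each compound tested at 15 concentrations, triplicate.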

[2] = qHTS assay to identify small molecule agonists of the estrogen receptor alpha (ER-alpha) signaling pathway in the presence of an antagonist - cell viability counter screen (AID 1259386); further: series mostly up to about 92 µM; nearly all actives have a fitted effect of over 30% in size
Summary of the method: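 Compounds tested at 15 concentrations for 22 h at 37C alongside 10.0nM (final) ICI-182,780 antagonist, in VM7Luc4E2 cells grown in phenol red-free, charcoal-stripped medium. Viability read by CellTiter-Fluor fluorescence after 1 h reagent incubation.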

[3] = target: Progesterone receptor (Homo sapiens) (UniProt P06401); assay: qHTS assay to identify small molecule agonists of the progesterone receptor (PR) signaling pathway (AID 1346784; calls by dose curve; further: nearly all actives have a fitted effect of over 30% in size)
Sequence of Progesterone receptor (Homo sapiens) (P06401 whole entry, looked up): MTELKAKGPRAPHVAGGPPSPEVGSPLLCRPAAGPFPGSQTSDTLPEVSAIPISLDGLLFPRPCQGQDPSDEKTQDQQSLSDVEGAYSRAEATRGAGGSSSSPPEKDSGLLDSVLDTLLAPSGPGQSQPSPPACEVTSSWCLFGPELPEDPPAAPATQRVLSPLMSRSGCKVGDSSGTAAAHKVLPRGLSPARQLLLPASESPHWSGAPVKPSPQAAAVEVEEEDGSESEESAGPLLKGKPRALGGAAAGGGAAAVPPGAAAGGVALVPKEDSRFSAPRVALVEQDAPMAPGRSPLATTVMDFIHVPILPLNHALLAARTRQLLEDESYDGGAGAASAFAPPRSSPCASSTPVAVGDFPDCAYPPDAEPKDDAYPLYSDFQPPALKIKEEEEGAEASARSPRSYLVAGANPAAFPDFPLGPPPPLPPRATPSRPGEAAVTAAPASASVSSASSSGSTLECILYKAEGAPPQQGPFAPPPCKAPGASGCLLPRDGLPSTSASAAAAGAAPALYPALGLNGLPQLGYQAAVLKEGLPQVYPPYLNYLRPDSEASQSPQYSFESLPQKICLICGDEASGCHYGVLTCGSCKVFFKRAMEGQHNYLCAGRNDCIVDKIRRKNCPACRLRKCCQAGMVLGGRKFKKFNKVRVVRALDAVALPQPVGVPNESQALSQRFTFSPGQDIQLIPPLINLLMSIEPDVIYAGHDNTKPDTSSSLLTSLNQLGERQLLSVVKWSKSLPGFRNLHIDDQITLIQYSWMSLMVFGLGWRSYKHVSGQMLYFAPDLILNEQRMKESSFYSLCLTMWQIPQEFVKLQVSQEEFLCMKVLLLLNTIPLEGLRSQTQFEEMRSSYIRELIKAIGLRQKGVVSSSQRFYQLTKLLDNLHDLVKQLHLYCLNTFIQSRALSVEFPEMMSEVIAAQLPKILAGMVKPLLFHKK
Summary of the method: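 Reporter assay, GripTite PR-UAS-bla HEK 293T cells: 16 hr exposure to DMSO-dissolved compounds at 37C, 5% CO2, in steroid-depleted (2% charcoal-stripped FBS) medium; beta-lactamase measured by FRET fluorescence.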

[4] = target: Progesterone receptor (Homo sapiens) (UniProt P06401); assay: qHTS assay to identify small molecule antagonists of the progesterone receptor (PR) signaling pathway (AID 1346795; active means well fitted inhibition curve with a large enough effect in the signal ratio in the repeat runs, not every such curve was filed as active; the % refers to the signal ratio)
Summary of the method: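 Stimulus R5020 at 1 nM final; cells HEK293T PR-UAS-bla; medium with 2% charcoal-stripped FBS; compound exposure 16 hr at 37C, 5% CO2; detection by FRET beta-lactamase substrate, 2 hr, room temperature.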

[5] = qHTS assay to identify small molecule antagonists of the progesterone receptor (PR) signaling pathway - cell viability counter screen (AID 1346798); further: series mostly up to about 92 µM; nearly all actives have a fitted effect of over 50% in size
Summary of the method: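 In the same plates used for the beta-lactamase readout, cell viability of compound- and R5020-treated PR-UAS-bla HEK293T cells (16 hr, 37C) was assessed by CellTiter-Glo luminescence.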

[6] = qHTS assay to identify small molecule agonists of the progesterone receptor (PR) signaling pathway - cell viability counter screen (AID 1346799; calls by dose curve; further: nearly all actives have a fitted effect of over 45% in size)
Summary of the method: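 Multiplexed viability read: CellTiter-Glo luminescence, 30 min RT, following LiveBLAzer FRET measurement on PR-UAS-bla HEK293T cells exposed to compounds 16 hr.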

[7] = qHTS assay to identify small molecule antagonists of the TGF-beta/Smad signaling pathway - cell viability counter screen (AID 1346824); further: nearly all actives have a fitted effect of over 50% in size
Summary of the method: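 Cytotoxicity counter-screen run in the same wells as the beta-lactamase Smad reporter read: CellTiter-Glo luminescence after 30 min at room temperature. HEK 293T SBE-bla cells had 5 hr compound exposure at 37 C with TGF-beta1 (0.25 ng/mL stock).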

[8] = qHTS assay to identify small molecule agonists of the TGF-beta/Smad signaling pathway (AID 1346859; active means well fitted activation curve with a large enough effect in the signal ratio in the repeat runs, not every such curve was filed as active; the % refers to the signal ratio; further: series mostly up to about 77 µM)
Summary of the method: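 Screening used HEK 293T SBE-bla cells at 4,000/well. Test agents: 5 hr, 37 C. Detection: FRET substrate, 2 hr RT, then excitation 405 nm with emissions at 460 and 530 nm.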

[9] = target: Thyrotropin-releasing hormone receptor (Homo sapiens) (UniProt P34981); assay: qHTS assay to identify small molecule antagonists of the thyrotropin-releasing hormone receptor (TRHR) signaling pathway (AID 1346877; active means well fitted inhibition curve with a large enough effect in the repeat runs, not every such curve was filed as active; further: series mostly up to about 51 µM)
Sequence of Thyrotropin-releasing hormone receptor (Homo sapiens) (P34981 whole entry, looked up): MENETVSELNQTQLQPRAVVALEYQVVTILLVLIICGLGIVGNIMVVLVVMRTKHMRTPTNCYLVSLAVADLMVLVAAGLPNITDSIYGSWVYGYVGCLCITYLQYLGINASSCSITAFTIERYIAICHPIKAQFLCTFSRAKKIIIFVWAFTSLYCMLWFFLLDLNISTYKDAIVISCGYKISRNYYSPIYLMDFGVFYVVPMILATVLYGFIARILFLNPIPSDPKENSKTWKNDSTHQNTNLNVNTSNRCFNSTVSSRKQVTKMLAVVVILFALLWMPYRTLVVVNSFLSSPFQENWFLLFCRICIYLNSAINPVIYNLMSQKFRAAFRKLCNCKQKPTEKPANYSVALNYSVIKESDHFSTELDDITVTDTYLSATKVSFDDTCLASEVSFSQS
Summary of the method: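 Antagonist mode: after a 5 min room-temperature compound exposure, cells were stimulated with 1 nM (final) TRH. Dye-loaded TRHR-HEK293 cells were used, and calcium-dependent fluorescence was followed for 3 min, with 15-point titrations run in triplicate.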

[10] = target: Thyrotropin-releasing hormone receptor (Homo sapiens) (UniProt P34981); assay: qHTS assay to identify small molecule agonists of the thyrotropin-releasing hormone receptor (TRHR) signaling pathway (AID 1346891; calls by dose curve; further: series mostly up to about 58 µM)
Summary of the method: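 Readout was intracellular calcium fluorescence in TRHR-Hek293 cells. Cells were incubated 18 h, dye-loaded 2 h at 37 °C, and treated with compound in agonist mode.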

[11] = Human pregnane X receptor (PXR) small molecule agonists, qHTS cell viability counter screen (AID 1346977); further: nearly all actives have a fitted effect of over 50% in size
Summary of the method: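 In each well, the PXR reporter HepG2 line was checked for viability: CellTiter-Fluor reagent added 23hr post-dosing, fluorescence read after 1hr incubation at 37C.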

[12] = Caspase-3/7 induction in CHO-K1 cells by small molecules, qHTS cell viability counter screen (AID 1346979); further: nearly all actives have a fitted effect of over 35% in size
Summary of the method: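 Following a 5hr settling period, CHO-K1 cells at 1,500 per well received DMSO-dissolved compounds. Cell viability was quantified 16hr later by CellTiter-Fluor fluorescence, measured after 1hr with reagent at 37C.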

[13] = Caspase-3/7 induction in CHO-K1 cells by small molecules, qHTS assay (AID 1346980); further: nearly all actives have a fitted effect of over 15% in size
Summary of the method: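 Luminescent Caspase-Glo 3/7 read (30min, room temperature) quantified apoptosis induction. Cells were wild-type CHO-K1, treated with compound for 17hr at 37 C and 5% CO2.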

[14] = Caspase-3/7 induction in HepG2 cells by small molecules, qHTS cell viability counter screen (AID 1346981); further: series mostly up to about 92 µM; nearly all actives have a fitted effect of over 30% in size
Summary of the method: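 CellTiter-Fluor fluorescence measured viability in the same wells used for Caspase-Glo 3/7. HepG2 (wild type) at 2,000 cells/well were pre-incubated 5 hr, dosed, and given reagent at 16 hr, with 1 hr further at 37C.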

[15] = target: Nuclear receptor subfamily 1 group I member 2 (Homo sapiens) (UniProt O75469); assay: Human pregnane X receptor (PXR) small molecule agonists, qHTS assay (AID 1346982); further: nearly all actives have a fitted effect of over 35% in size
Sequence of Nuclear receptor subfamily 1 group I member 2 (Homo sapiens) (O75469 whole entry, looked up): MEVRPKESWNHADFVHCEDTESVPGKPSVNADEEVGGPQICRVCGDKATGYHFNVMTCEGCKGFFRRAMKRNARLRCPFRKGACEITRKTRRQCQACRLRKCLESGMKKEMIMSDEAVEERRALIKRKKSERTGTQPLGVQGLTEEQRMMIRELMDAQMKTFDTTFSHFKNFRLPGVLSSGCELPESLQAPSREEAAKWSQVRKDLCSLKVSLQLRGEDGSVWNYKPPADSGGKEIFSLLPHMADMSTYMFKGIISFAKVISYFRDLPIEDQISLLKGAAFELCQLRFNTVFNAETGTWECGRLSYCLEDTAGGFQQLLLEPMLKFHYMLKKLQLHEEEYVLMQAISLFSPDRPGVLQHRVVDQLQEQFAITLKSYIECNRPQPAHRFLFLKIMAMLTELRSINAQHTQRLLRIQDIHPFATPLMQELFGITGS
Summary of the method: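 Agonist mode: luminescence from ONE-Glo after 24 h compound exposure at 37C in HepG2 cells carrying hPXR-responsive CYP3A4 luciferase, plated in charcoal-stripped serum medium 5 h beforehand.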

[16] = qHTS assay to identify small molecule agonists of the TGF-beta/Smad signaling pathway - cell viability counter screen (AID 1346829); further: top concentration of the series differs between compounds; nearly all actives have a fitted effect of over 45% in size
Summary of the method: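 After overnight seating at 37 C and 5% CO2, reporter cells got compounds for 5 hr and FRET substrate for 2 hr; cell viability then came from CellTiter-Glo luminescence.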

[17] = target: Nuclear receptor subfamily 1 group I member 2 (Rattus norvegicus) (UniProt Q9R1A7); assay: Rat pregnane X receptor (rPXR) activation by small molecules, qHTS assay (AID 1346983); conditions: rPXR luciferase reporter cells, One-Glo luminescence, 24 h; max activation: active compounds read high; further: nearly all actives have a fitted effect of over 20% in size
Sequence of Nuclear receptor subfamily 1 group I member 2 (Rattus norvegicus) (Q9R1A7 whole entry, looked up): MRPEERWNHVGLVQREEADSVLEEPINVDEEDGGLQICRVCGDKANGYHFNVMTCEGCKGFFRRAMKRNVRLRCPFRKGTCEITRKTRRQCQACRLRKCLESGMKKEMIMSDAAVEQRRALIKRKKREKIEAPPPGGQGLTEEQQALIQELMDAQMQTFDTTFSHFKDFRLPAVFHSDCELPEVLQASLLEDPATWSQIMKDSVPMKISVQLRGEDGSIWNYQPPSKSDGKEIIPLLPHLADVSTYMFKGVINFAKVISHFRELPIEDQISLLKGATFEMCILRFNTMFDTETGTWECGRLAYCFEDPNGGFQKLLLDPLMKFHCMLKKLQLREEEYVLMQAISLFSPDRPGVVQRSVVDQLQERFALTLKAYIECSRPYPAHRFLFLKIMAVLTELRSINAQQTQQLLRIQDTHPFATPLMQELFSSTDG
Summary of the method: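 Luminescent readout (One-Glo luciferase, 30 min room temperature) followed 24 hr compound treatment at 37 C of rPXR cells plated 2,000 per well and preincubated 5hr; qHTS format with compounds delivered in DMSO.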

[18] = target: Nuclear receptor subfamily 1 group I member 2 (Homo sapiens) (UniProt O75469); assay: CYP3A4 induction through human pregnane X receptor (PXR) by small molecules, qHTS assay (AID 1346984); further: nearly all actives have a fitted effect of over 40% in size
Summary of the method: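 Read-out is luminescence after One-Glo addition, following a 3 hr, 37C incubation with Luciferin-IPA CYP3A4 substrate (3uM final). Before that, compounds were on DPX-2 cells (HepG2 co-transfected with PXR element plus CYP3A4-promoter luciferase) for 24 hr at 37C.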

[19] = target: Nuclear receptor subfamily 1 group I member 2 (Homo sapiens) (UniProt O75469); assay: Human pregnane X receptor (PXR) activation by small molecules, qHTS assay (AID 1346985); further: nearly all actives have a fitted effect of over 40% in size
Summary of the method: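 DPX-2 cells (HepG2 co-transfected with a PXR response element and a CYP3A4-promoter luciferase construct) were seeded at 2,000 per well, rested 5 hr at 37C, then exposed to DMSO-dissolved compounds for 24 hr. Activation was read as luciferase luminescence.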

[20] = Caspase-3/7 induction in HepG2 cells by small molecules, qHTS assay (AID 1346978); further: nearly all actives have a fitted effect of over 15% in size
Summary of the method: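 Caspase-3/7 induction was measured by Caspase-Glo 3/7 luminescence (30 min, room temperature) after a 17 hr compound exposure of wild-type HepG2 cells seeded at 2,000 per well and pre-incubated 5 hr.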
On the % scale 0 is the no-effect control and ±100 the full control effect.

CC(=O)c1ccc(C)cc1
inactive: Potency [1] | outcome [2] | Potency [3] | Potency [4] | Potency [5] | Potency [6] | outcome [7] | outcome [8] | outcome [9] | outcome [10] | Potency [11] | Potency [12] | outcome [13] | outcome [14] | Potency [15]

OCc1ccccn1
inactive: Potency [1] | outcome [2] | Potency [3] | Potency [4] | Potency [5] | Potency [6] | outcome [7] | outcome [16] | outcome [8] | Potency [11] | outcome [13] | outcome [14] | Potency [15] | max activation [17] -1.13% | Potency [18] | Potency [19]

Cc1ccccc1Br
inactive: Potency [1] | outcome [2] | Potency [3] | Potency [4] | Potency [5] | Potency [6] | outcome [7] | outcome [16] | outcome [9] | outcome [10] | Potency [11] | outcome [20] | Potency [12] | outcome [13] | Potency [15]

O=[N+]([O-])c1ccc(CCO)cc1
inactive: Potency [1] | outcome [2] | Potency [3] | Potency [4] | Potency [5] | Potency [6] | outcome [7] | outcome [8] | outcome [9] | outcome [10] | Potency [11] | outcome [20] | Potency [12] | outcome [13] | outcome [14] | Potency [15]

CC(=O)CCc1ccc(O)cc1
inactive: Potency [1] | outcome [2] | Potency [3] | Potency [4] | Potency [5] | Potency [6] | outcome [7] | outcome [8] | outcome [9] | outcome [10] | Potency [11] | outcome [20] | Potency [12] | outcome [13] | Potency [15]

Fc1ccccc1-c1ccccc1
inactive: Potency [1] | outcome [2] | Potency [3] | Potency [4] | Potency [5] | Potency [6] | outcome [7] | outcome [16] | outcome [8] | Potency [11] | Potency [12] | outcome [13] | outcome [14]

O=C(CCOCCOCCOCCOCCC(=O)Nc1c(I)cc(I)c(C(=O)O)c1I)Nc1c(I)cc(I)c(C(=O)O)c1I
inactive: Potency [1] | outcome [2] | Potency [3] | Potency [4] | Potency [5] | Potency [6] | outcome [7] | outcome [8] | Potency [11] | outcome [20] | Potency [12] | outcome [13] | outcome [14] | Potency [15]

CC1(C)SC(C)(C)SC(C)(C)S1
inactive: Potency [1] | outcome [2] | Potency [3] | Potency [4] | Potency [5] | Potency [6] | outcome [7] | outcome [8] | Potency [11] | outcome [20] | Potency [12] | outcome [13] | outcome [14] | Potency [15]

Nc1cc(C(Cl)=C(Cl)Cl)c(S(N)(=O)=O)cc1S(N)(=O)=O
inactive: Potency [1] | outcome [2] | Potency [3] | Potency [4] | Potency [5] | Potency [6] | outcome [7] | outcome [8] | outcome [9] | outcome [10] | Potency [11] | outcome [20] | Potency [12] | outcome [13] | outcome [14] | Potency [15] | max activation [17] -3.29% | Potency [18] | Potency [19]
